The panel holds about 83,000 compounds, 20% with a hit somewhere; the sample as a whole holds those more often.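 Treatment: one concentration, 48 hours, 96-well format. Scoring: percent growth, with anything below 10 considered active.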 A number with no mark means an inactive call. Activity calls are given as the source filed them.
Each compound was assayed on HCC-2998 colon (assay: NCI-60 one-dose screen, 48 h (100 = growth as untreated, 0 = no growth, -100 = all killed)). Details: 10 µM unless noted.

Compared with `CC(C)C[C@H](NC(=O)/C=C/Cn1ccc2ccccc2c1=O)B(O)O`, `O=C(O)c1ccc2cccnc2c1O` is lower in growth: 62.5% for the first, 10.2% for the second.

Compared with `CNNc1ncnc2c1cnn2-c1ccc(S(N)(=O)=O)cc1`, `Cc1ccc(S(=O)(=O)N2CCN(C(=O)CSc3nc4ccc(C)cc4[nH]3)CC2)cc1` is higher in growth: 99.3% for the first, 122% for the second.

First: COc1cccc(/C=N\NC(=O)c2ccncc2)c1O
Second: O=C1NCCc2c1noc2-c1ccccc1
The growth of the first is lower: 57.2% for the first, 99.9% for the second.

Compared with `Nc1ccccc1C#Cc1ccccc1C#Cc1ccc(OCCCCCCOc2ccc(C#Cc3ccccc3C#Cc3ccccc3N)cc2)cc1`, `COc1cnc2c(c1)C(=O)c1c-2n(CCCN2CCOCC2)c(=O)c2cc(F)ccc12` is lower in growth: 95.5% for the first, 13.2% for the second.

Going from `CCCCc1ccc(C(N)=O)nc1` to `CC(=O)O[C@H]1CC[C@@]2(C)C(=CC[C@@H]3[C@@H]2CC[C@]2(C)C(c4cccnc4)=CC[C@@H]32)C1`, the growth falls from 110% to 65.1%.

For `Cc1sc2nc(N3CCCCC3)[nH]c(=O)c2c1C`, the growth was 98%.

For `O=CN1N=C(c2ccc(Nc3ccnc4cc(Cl)ccc34)cc2)CC1c1ccc(Cl)cc1` (stereo not given), the growth was -20.4% (active).
In the case of `CS(=O)(=O)N1CCN(Cc2cc3nc(-c4cccc5[nH]ncc45)nc(N4CCOCC4)c3s2)CC1` (tested in a mixture with another compound), the growth is reported as -9.43% (active).

In the case of `[N-]=[N+]=NCc1ncc(-c2ccc(C(F)(F)F)cc2)c(NC2CCCCCC2)n1`, the growth is reported as 85.8% [50 µM].

`O=C(CNC(=O)c1cccc2ccccc12)Nc1ccccc1Cc1ccccc1` was tested, and the growth was 87.1% [5 µM].
